High-throughput results from PubChem.
An excerpt weighted towards active compounds, which were near 2.2% of everything screened.
TRPM1 prom inh = inhibitors of MITF-dependent TRPM1 promoter reporter, primary screen, cell-based, SK-MEL-5, single point, luciferase | SK-MEL-5 TRPM1 promoter luciferase, 24 h | inhibition, % at 12.5 µM | actives 0.83% (n = 330,000) | AID 488899, 2010;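 active means mean inhibition across replicates of 60% or more, whatever share of single replicates reaches that level; inconclusive means some that reach 60%, reason not given; inactive means mean inhibition across replicates below 60%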
LGR2 antag = inhibitors of bursicon-induced LGR2 CRE-luciferase signal, primary screen, cell-based, HEK293, CRE-luciferase reporter, bursicon stimulation; inhibition, % at 9.99 µM; actives 0.35% (n = 380,000); bursicon-stimulated, 4 h; Drosophila bursicon receptor LGR2 (rickets);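 active means drop in luminescence signal, shown as inhibition above about 50% in the replicate tests, limit read from the data, passing the limit was not always enough; inconclusive means probably only some replicates passing the limit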;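 further: agonist challenge used bursicon conditioned medium at about half maximal strength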
PAX8 reporter = inhibitors of PAX8-driven TPO luciferase reporter, primary screen, RMG-I cells, single concentration. SteadyGlo, 24 h. actives 1.2% (n = 360,000). inhibition, % at 12.6 µM. AID 652154, 2013;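 active means mean replicate inhibition at least 60% with every replicate also reaching 60%; inconclusive means only one of the two criteria is met; inactive means mean below 60% and not all replicates reaching 60%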;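 further: luciferase light reporting Pax8 driven TPO promoter activity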
Shn3 3UTR inh = reduction of Shn3 3'UTR firefly luciferase signal, primary screen, Schnurri-3 inhibitor project, cell-based, Clone20 osteoblasts, set 2; actives 0.52% (n = 360,000); inhibition, % at 12.5 µM; AID 588674, 2011; Clone20 osteoblast Shn3 3'UTR firefly luciferase, 24 h;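 active means mean inhibition of at least 75% with every replicate also reaching 75%; inconclusive means mean inhibition at least 75% but some replicate below; inactive means mean inhibition below 75%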
EBV LMP1 NFkB = EBV LMP1-driven NF-kappaB luciferase reporter inhibitors, primary screen, cell-based, luminescence, single point. LMP1-induced NF-kappaB luciferase reporter cells. inhibition, % at 12.5 µM. actives 0.69% (n = 350,000). AID 504558, 2011; in the data active means inhibition above about 41%; inconclusive means no clear call, values can overlap the other calls
EWS-Fli block = EWS/Fli-driven NR0B1 reporter inhibitors, primary screen, A673 cells, NR0B1 luciferase, luminescence, MLPCN library. viability-normalised. inhibition, % at 12.6 µM. actives 0.67% (n = 350,000);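 active means mean inhibition of at least 50% after viability correction, with every replicate also passing that limit; inconclusive means mean reaches 50% but only one of two replicates passes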;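 further: firefly luciferase signal divided by Alamar Blue viability fluorescence both relative to DMSO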
Each line names hits and unclear results; the compound was inactive in the other large screens; ! = not confirmed by another sample.

Cc1noc(C)c1S(=O)(=O)Nc1ccc2c(c1)CC(=O)N([C@@H](C)CO)C[C@H](C)[C@@H](CN(C)S(C)(=O)=O)O2	none (no result: TRPM1 prom inh, Shn3 3UTR inh, EBV LMP1 NFkB)
Cc1ccc(NC(=O)NC(=O)COc2ccc(Cl)cc2Cl)c(C)c1	PAX8 reporter 117.2
O=C1C(Cl)=C(NCc2cccnc2)C(=O)c2ccccc21	TRPM1 prom inh 98, EWS-Fli block 58
CCCNC(=O)C[C@H]1C[C@@H]2c3cc(N(C)C)ccc3O[C@@H]2[C@H](CO)O1	none (no result: TRPM1 prom inh, PAX8 reporter, Shn3 3UTR inh, EBV LMP1 NFkB)
CC1CC(C)(C)CC2(C1)NC(=O)N(CC(=O)N1CCN(Cc3ccc(C#N)cc3)CC1)C2=O (configuration not stated)	Shn3 3UTR inh 86
C/C=C/c1ccc2c(c1)O[C@H](CN(C)C(=O)c1ccccn1)[C@H](C)CN([C@@H](C)CO)S2(=O)=O	none (no result: TRPM1 prom inh, PAX8 reporter, Shn3 3UTR inh, EBV LMP1 NFkB)
C[C@@H]1CN([C@@H](C)CO)S(=O)(=O)c2ccc(-c3ccncc3)cc2O[C@@H]1CN(C)C(=O)Nc1ccc(C(F)(F)F)cc1	none (no result: TRPM1 prom inh, PAX8 reporter, Shn3 3UTR inh, EBV LMP1 NFkB)
Cc1nn(C(C)(C)C)c(C)c1/C=N/OC(=O)Nc1ccc(Cl)c(Cl)c1	EBV LMP1 NFkB 47 (no result: LGR2 antag, Shn3 3UTR inh)
CC(=O)Nc1ccc2c(CSc3nnc(-c4cccnc4)n3-c3ccc(C)cc3C)cc(=O)oc2c1	none (no result: EWS-Fli block)
C[C@@H]1CN([C@@H](C)CO)C(=O)c2cc(NC(=O)Cc3ccccc3)ccc2O[C@@H](C)CCCCO[C@H]1CN(C)S(=O)(=O)c1ccccc1	none (no result: TRPM1 prom inh, Shn3 3UTR inh, EBV LMP1 NFkB)
CCOC(=O)C1CCN(C(=O)c2sc3nc(C)nc(N4CCC(C)CC4)c3c2C)CC1	Shn3 3UTR inh 88 (no result: PAX8 reporter, EWS-Fli block)
Cc1cc(=O)oc2cc(OCC(=O)Nc3nccs3)ccc12	none (no result: EWS-Fli block)
Cc1noc(C)c1NC(=O)N(C)C[C@H]1OCCCC[C@H](C)Oc2ccc(NS(=O)(=O)c3cn(C)cn3)cc2C(=O)N([C@H](C)CO)C[C@@H]1C	none (no result: TRPM1 prom inh, Shn3 3UTR inh, EBV LMP1 NFkB)
Cc1ccc(NC(=O)c2nc(S(=O)(=O)Cc3ccccc3)ncc2Cl)cc1	TRPM1 prom inh 95, PAX8 reporter inconclusive, Shn3 3UTR inh 95, EWS-Fli block 61
CS(=O)(=O)c1nc(S(=O)(=O)c2ccc(Cl)cc2)c(N2CCOCC2)s1	TRPM1 prom inh 67
CCN(CC(=O)Nc1c(F)cccc1F)C(=O)c1cc(S(=O)(=O)N(CC)CC)ccc1N1CCCCC1	PAX8 reporter 88 (no result: EWS-Fli block)
O=C(C[C@@H]1CC[C@@H]2[C@H](COC[C@H](O)CN2Cc2cccc(Cl)c2)O1)NCC1CCCCC1	none (no result: TRPM1 prom inh, Shn3 3UTR inh, EBV LMP1 NFkB)
O=C(C[C@@H]1CC[C@@H](NC(=O)c2cccc(F)c2)[C@@H](CO)O1)NCc1ccccc1	none (no result: TRPM1 prom inh, Shn3 3UTR inh, EBV LMP1 NFkB)
Cc1cccc(N2CCN(C(=O)c3cc(S(=O)(=O)N4CCOCC4)cn3C)CC2)c1C	none
C[C@H](CO)N1C[C@H](C)[C@@H](CN(C)Cc2ccc(C(F)(F)F)cc2)Oc2ccc(NS(=O)(=O)c3ccccc3)cc2CC1=O	PAX8 reporter 76 (no result: TRPM1 prom inh, Shn3 3UTR inh, EBV LMP1 NFkB, EWS-Fli block)
Cc1ccc(-c2nnc(Nc3ccccc3)o2)cc1	LGR2 antag 89.8, EWS-Fli block 62.7 (no result: PAX8 reporter)
CCCNC(=O)C[C@H]1CC[C@@H]2[C@H](COc3ccc(NC(=O)c4cc(F)cc(F)c4)cc3C(=O)N2C)O1	none (no result: TRPM1 prom inh, Shn3 3UTR inh, EBV LMP1 NFkB)
O=[N+]([O-])/C=C/c1cn(Cc2ccc(Cl)cc2)c2ccccc12	Shn3 3UTR inh 89.4
O=C(N/N=C\C=C\c1ccc([N+](=O)[O-])o1)c1cccs1	TRPM1 prom inh 83
O=C(NC(Nc1nc2ccc([N+](=O)[O-])cc2s1)(C(F)(F)F)C(F)(F)F)c1cccnc1	TRPM1 prom inh 78.0, PAX8 reporter 93.1 (no result: LGR2 antag)
N/C(=N\OCc1ccc([N+](=O)[O-])cc1)c1ccccn1	TRPM1 prom inh 73, EBV LMP1 NFkB 73 (no result: LGR2 antag, PAX8 reporter, Shn3 3UTR inh, EWS-Fli block)
CO[C@@H]1CN(C)C(=O)c2cc(NC(=O)CC(F)(F)F)ccc2OC[C@@H](C)N(C(=O)C2CCOCC2)C[C@H]1C	none (no result: TRPM1 prom inh, Shn3 3UTR inh, EBV LMP1 NFkB)
O=C(O)c1ccc(NC2=C(Cl)C(=O)c3ccccc3C2=O)cc1	TRPM1 prom inh 96, PAX8 reporter 83, Shn3 3UTR inh 95, EWS-Fli block inconclusive
CC1CCC(C(C)C)C(OC(=O)Cn2c(-c3ccccc3)[n+](C)c3ccccc32)C1 (configuration not stated)	TRPM1 prom inh 87, LGR2 antag 59, PAX8 reporter 81, Shn3 3UTR inh 86!
C[C@@H]1CN([C@@H](C)CO)C(=O)c2cc(NS(=O)(=O)c3ccccc3)ccc2O[C@@H]1CN(C)S(=O)(=O)c1cccs1	none (no result: TRPM1 prom inh, Shn3 3UTR inh, EBV LMP1 NFkB)
CCN(Cc1ccccc1)S(=O)(=O)c1ccc(C(=O)N(CCCN(C)C)c2nc3cc4c(cc3s2)OCO4)cc1	TRPM1 prom inh 93
O=C(Nc1ccc(F)cc1)N1CC(=O)N2[C@@H](CO)[C@H](c3ccc(-c4ccc(F)cc4)cc3)[C@@H]2C1	PAX8 reporter 101 (no result: TRPM1 prom inh, Shn3 3UTR inh, EBV LMP1 NFkB)
COC(=O)C1=CN(c2ccc3c(c2)OCO3)C(N)=C(C#N)C1c1ccc(-c2ccccc2)cc1 (configuration not stated)	EWS-Fli block 67 (no result: TRPM1 prom inh, Shn3 3UTR inh, EBV LMP1 NFkB)
COc1ccc(C)cc1Nc1c2c(nc3ccccc13)CCC2	EWS-Fli block 53
CCn1c2ccccc2c2cc(/C=N/NC(=O)c3ccccc3)ccc21	EBV LMP1 NFkB 79 (no result: LGR2 antag, PAX8 reporter, EWS-Fli block)
O=C(C[C@H]1CC[C@@H]2NC[C@H](O)COC[C@H]2O1)NCCN1CCCC1	none (no result: TRPM1 prom inh, Shn3 3UTR inh, EBV LMP1 NFkB, EWS-Fli block)
C[C@H](CO)N1C[C@H](C)[C@@H](CN(C)Cc2ccccc2)Oc2cc(C3=CCCCC3)ccc2S1(=O)=O	none (no result: TRPM1 prom inh, PAX8 reporter, Shn3 3UTR inh, EBV LMP1 NFkB)
S=C(N/N=C/c1ccc2ncccc2c1)Nc1cccnc1	LGR2 antag inconclusive, EBV LMP1 NFkB 54.8
CS(=O)(=O)Nc1cccc2cccnc12	none (no result: LGR2 antag, PAX8 reporter, EWS-Fli block)
CCOc1ccc(C(=O)O/N=C(\N)c2ccccn2)cc1	TRPM1 prom inh 66.6, LGR2 antag 102.5, PAX8 reporter 128.1, EBV LMP1 NFkB 87.7, EWS-Fli block 80.6
COC(C(=O)C(O)C(C)O)C1Cc2cc3cc(OC4CC(OC5CC(O)C(O)C(C)O5)C(O)C(C)O4)c(C)c(O)c3c(O)c2C(=O)C1OC1CC(OC2CC(OC3CC(O)C(OC)C(C)O3)C(O)C(C)O2)C(O)C(C)O1 (configuration not stated)	PAX8 reporter 99.8, EBV LMP1 NFkB 79.8
COCCCNC1=C(Cl)C(=O)c2ccccc2C1=O	none (no result: Shn3 3UTR inh)
Cc1[nH][nH]c(=O)c1C(c1c(C)[nH][nH]c1=O)c1cn(Cc2ccc(F)cc2)c2ccccc12	none (no result: LGR2 antag, PAX8 reporter, EWS-Fli block)
COc1ccc([Si](C)(C)[C@@H]2[C@@H](CCn3cc(CCO)nn3)O[C@]3(C(=O)N(Cc4ccc(N5CCOC5=O)cc4)c4ccccc43)[C@H]2C)cc1	none (no result: TRPM1 prom inh, LGR2 antag, PAX8 reporter, Shn3 3UTR inh, EBV LMP1 NFkB)
Cc1cccc(OCc2n(CC(=O)OC3CC(C)CCC3C(C)C)c3ccccc3[n+]2C)c1 (configuration not stated)	TRPM1 prom inh 96 (no result: LGR2 antag, PAX8 reporter, EWS-Fli block)
Cc1ccc2c(c1)[nH]c1c(N3CCN(Cc4ccccc4)CC3)ncnc12	none (no result: LGR2 antag, PAX8 reporter, EWS-Fli block)
CC[C@H](C)[C@@H](CN[C@H](C)CNC)NCCC(c1ccccc1)c1ccccc1	TRPM1 prom inh 90, PAX8 reporter 75
Cc1ccccc1CNc1ccc(C(CC(N)=O)NC(=O)c2ccc(Br)cc2)cc1[N+](=O)[O-] (configuration not stated)	EBV LMP1 NFkB 59.6
O=C(O)c1cccc(NC(=S)N/N=C/c2ccccn2)c1	TRPM1 prom inh 63.1, LGR2 antag 71.8
CC(C(=O)O/N=C(\N)c1ccccn1)c1ccc([N+](=O)[O-])cc1 (configuration not stated)	none
O=C(NC(Nc1nc2ccc([N+](=O)[O-])cc2s1)(C(F)(F)F)C(F)(F)F)c1ccccc1Cl	TRPM1 prom inh 74.8, PAX8 reporter 101.5, Shn3 3UTR inh 89.7, EBV LMP1 NFkB 52.8
